Sampled rows, rich in hits. Any-hit rate of the full collection: about 2.6%.
PABP1 MLLE inh – inhibitors of microRNA-mediated deadenylation, human PABP1 MLLE binding; P11940; GST-MLLE / FITC-PAM2 fluorescence polarization; inhibition, % at 20 µM; 360,000 tested, 0.36% active; AID 588489; in the data active = inhibition above about 35%, passing the limit was not always enough
AI-2 QS modul – Vibrio harveyi AI-2 quorum sensing modulation. 300,000 tested, 0.4% active. activity change, % at 7.5 µM. Vibrio harveyi JMH597 AI-2 luminescence/OD600 ratio, 9 h; hits give low values; strain lacks LuxN and CqsS sensors; 0 = neutral-control median; in the data active = activity change below about -75%, passing the limit was not always enough; inconclusive = no clear call, values can overlap the other calls;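 note: luminescence divided by OD600 gain over 9 h not by final OD600 alone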
PABP FP inh – PABP-poly(A) binding inhibition | P11940 | 290,000 tested, 1% active | calls only at 35 µM | PABP-poly(A) RNA binding, fluorescence polarization;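 note: calls also rest on retests at 20 µM and on dose response follow-up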
PHOSPHO1 inh – blocks human PHOSPHO1 phosphatase activity; Q8TCT1; recombinant PHOSPHO1, absorbance phosphatase assay; inhibition, % at 13.3 µM; 290,000 tested, 1.1% active; in the data active = inhibition above about 60%
eIF4H inh – inhibitors of RNA binding by human eIF4H | Q15056 | eIF4H fluorescence polarization binding assay | inhibition, % at 35 µM | 290,000 tested, 0.94% active;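 note: calls also rest on retests at 20 µM and on dose response follow-up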
ABCB6 inh MLPCN – blocks the human ABCB6 transporter | 360,000 tested, 0.19% active | K562-ABCB6 porphyrin accumulation, flow cytometry, 1 h; hits give low values | fluorescence ratio to DMSO, % at 10 µM;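 active = fluorescence ratio to DMSO below 75%, the collection mean minus 3 SD; inconclusive = too few cells collected in the well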;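 note: signal is porphyrin accumulated inside mitochondria; lower ratio means ABCB6 inhibition with less porphyrin fluorescence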
A number is an active result; i = inactive; ? = inconclusive; nt = no result shown; + = active, no number. Unless noted, the rule behind the calls is not given here.

SMILES	PABP1 MLLE inh	AI-2 QS modul	PABP FP inh	PHOSPHO1 inh	eIF4H inh	ABCB6 inh MLPCN
CC1(C(=O)NS(=O)(=O)c2ccc(Cl)s2)CCN1C(=O)c1ccccc1CCc1ccccc1 (stereo not given)	i	nt	nt	nt	nt	i
CCCCC(=O)Nc1nc(C)c(-c2csc(Nc3cc(OC)ccc3OC)n2)s1	i	i	i	70	i	i
COc1cc(NC(=O)c2ccc3c(=O)n(Cc4ccco4)c(=S)[nH]c3c2)cc(OC)c1OC	i	i	i	76	64	i
Cc1ccc(S(=O)(=O)N2CCN(CCOc3ccccc3)CC2)cc1	i	nt	nt	nt	nt	i
CC(C)Oc1cccc(C(=O)C2CCCN(Cc3cnc(N4CCCC4)s3)C2)c1 (stereo not given)	i	i	i	i	i	i
c1ccc(OCc2nn3c(Cn4nnc5ccccc54)nnc3s2)cc1	i	i	i	83	i	i
CC(=O)N(c1nc(CCl)cs1)c1ccc(C)cc1C	i	i	i	i	i	i
Cc1ccc(C2NC(=S)NC3=C2C(=O)CCC3)cc1 (stereo not given)	i	i	i	i	i	i
O=S(=O)(c1cccc2cccnc12)N1CCCCC1	i	i	i	i	i	i
COc1ccc(C(C)=O)cc1CSc1nc2cc(Cl)ccc2o1	i	i	+	i	65	i
O=C(CSc1nc2cc(Cl)ccc2s1)c1cc2ccccc2o1	i	i	+	102	45	i
COc1ccc(N2CSC3=C(C#N)C(c4cccs4)CC(=O)N3C2)cc1 (stereo not given)	i	i	+	89	15	i
CCCCC(=O)Nc1ccc(C(=O)N(CC)c2ccccc2C)cc1	i	i	i	65.8	i	i
Nn1c(-c2cccc(Br)c2)n[nH]c1=S	i	i	i	95.5	i	i
CCCc1c(-c2ccc(F)cc2)ncn1Cc1ccccc1OC	nt	nt	nt	nt	nt	i
CCOc1ccc(NC(=O)CCc2nnc3ccc(N4CCC(C)CC4)nn23)cc1	i	i	i	i	i	i
CC1(C(=O)NS(=O)(=O)c2cccc(C#N)c2)CCN1C(=O)c1ccc(C2CCCCC2)cc1 (stereo not given)	i	nt	nt	nt	nt	i
CCCCCCC(=O)Nc1nc(C)c(-c2csc(Nc3cc(Cl)ccc3C)n2)s1	i	i	i	i	i	i
CC1=C(C(=O)N(C(C)C)C(C)C)CC(CC(=O)NCCN2CCOCC2)C(=O)N1CCC1=CCCCC1 (stereo not given)	i	nt	nt	nt	nt	i
CCOc1ccc(S(=O)(=O)N/N=C(\C)C2CCCCC2)cc1	i	i	+	i	71.1	i
C#CCSc1nccc(-c2nn(-c3ccc(C)cc3)ccc2=O)n1	i	i	i	81	i	i
Cc1cccn2c(CNCC3OCCc4ccccc43)c(C(=O)N3CCCCC3)nc12 (stereo not given)	i	i	i	i	i	i
CCOC(=O)CCCCCC(=O)Nc1ccc2c(c1)C(=O)N([C@H](C)CO)C[C@H](C)[C@@H](CN(C)C(=O)Nc1ccccc1)OCCCC[C@@H](C)O2	i	nt	nt	nt	nt	i
CN1CCn2cnc(C(=O)Nc3ccc(Cl)cc3)c2C1=O	i	nt	nt	nt	nt	i
Cc1cc(Oc2ccc(N)cn2)ccc1Cl	i	i	+	i	?	i
SMILES	PABP1 MLLE inh	AI-2 QS modul	PABP FP inh	PHOSPHO1 inh	eIF4H inh	ABCB6 inh MLPCN
Cc1ccccc1OCc1nnc(SCC(=O)NCc2ccco2)n1C	i	i	i	i	i	i
CCC1(c2ccccc2)NC(=O)N(CC(=O)NCc2ccc(OC)cc2)C1=O (stereo not given)	i	-80	i	i	i	i
O=C(/C=C/c1ccco1)Oc1ccc(C(=S)N2CCOCC2)cc1	i	i	+	i	97.4	i
O=C(Cc1ccccc1)Nc1nnc(-c2ccco2)s1	i	nt	+	i	i	i
CCCS(=O)(=O)NC(=O)C1(C)CCN(C(=O)CSc2ccccc2)C1 (stereo not given)	i	nt	nt	nt	nt	i
Cc1cccc(NC(=O)c2cc3c(=O)n4ccccc4nc3s2)c1	i	i	i	i	i	i
CCCCNC(=O)C1(C)CCN1C(=O)c1ccc2c(c1)C(C)(C)CCC2(C)C (stereo not given)	i	nt	nt	nt	nt	i
CCc1ccc(NC(=S)Nc2ccc3[nH]c(=O)[nH]c3c2)cc1	i	i	+	i	1.7	i
O=C(O)COc1ccc2c(c1)O/C(=C\c1ccco1)C2=O	i	i	+	i	76.6	i
O=S(=O)(NCC1CCCO1)c1cc(Cl)ccc1Cl (stereo not given)	i	i	i	i	i	i
N#Cc1ccc(-c2nc3ccc(Cl)cn3c2Cc2ccccc2)cc1	i	nt	nt	nt	nt	i
O=c1cc(CO)oc(C(Nc2ccccn2)c2ccsc2)c1O (stereo not given)	nt	i	+	i	71	nt
